Test results as given in PubChem BioAssay AID1907 (The Scripps Research Institute Molecular Screening Center, 2009).
Among all 1,900 compounds or so, about 1,200 (63%) were called active. Rule as the data show it: active = inhibition above about 22%; inactive = the rest. So high a share suggests a set chosen from earlier hits. The list is a sample of the results.

Test: cytotoxic compounds in IEC-6 epithelial cells, confirmation, cytotoxicity control, cell-based, luminescence (AID 1907);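 also: 0% = vehicle and 100% = reference cytotoxic drug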
Settings: IEC-6 rat intestinal epithelial viability, at 5 µM, stronger effect = higher value

Row | SMILES | inhibition
1 | CCOc1ccccc1NC(=O)Cn1nnc(C(=O)NCc2cccs2)c1N | 56.9% (active)
2 | CCOC(=O)C1=C(N)N2C(=O)C(C)SC2=C(C(=O)OCC)C1c1cc(OC)c(OC)c(OC)c1 (configuration not stated) | -3.21% (inactive)
3 | CCN1/C(=C\c2ccc3ccccc3[n+]2CC)Sc2cc(C)ccc21 | 39.4% (active)
4 | Cc1nc(Nc2ccc3c(c2)OCCO3)c2nnn(Cc3ccccc3Cl)c2n1 | 11.1% (inactive)
5 | COc1cc(NS(=O)(=O)c2ccc3ccccc3c2)c2ncccc2c1 | 63.1% (active)
6 | Cc1ccc(-n2c(SCC(=O)Nc3ncc(Cl)cc3Cl)nc3ccccc32)cc1 | 44.1% (active)
7 | CCCCCCCCn1c2c(c(=N)c3c1CCC3)CCCC2 | 49.4% (active)
8 | CCOc1c(Nc2cccc(Cl)c2)c(=O)c1=O | -1.97% (inactive)
9 | O=C1C(=O)N(CC2COc3ccccc3O2)c2ccccc21 (configuration not stated) | -2.39% (inactive)
10 | O=C(Nc1ccccc1Cl)/C(Cl)=C(\Cl)S(=O)c1ccccc1 (configuration not stated) | 78.4% (active)
11 | C=CCC1(CC=C)CCCN1C(=O)c1cc(COc2ccc(-n3cncn3)cc2)on1 | 8.6% (inactive)
12 | C/C(=N\NC(=O)c1ccoc1C)c1ccccc1O | 31.9% (active)
13 | C[C@@H]1C[C@@H]2O[C@H]2/C=C\C=C\C(=O)Cc2c(Cl)c(O)cc(O)c2C(=O)O1 | 38.8% (active)
14 | Cn1cccc1/C=N/NC(=O)CNc1cccc2ccccc12 | 36.1% (active)
15 | COc1ccc(C)cc1Nc1nc(C)nc2c1oc1ccccc12 | 22.4% (active)
16 | CCCOn1c(-n2nc(C)cc2C)nc2ccccc2c1=O | -7.58% (inactive)
17 | CSc1nnc2ccc(-c3ccc(C)cc3)nn12 | 25% (active)
18 | Cc1cccc(NC(=O)c2ccc([N+](=O)[O-])o2)c1 | 20% (inactive)
19 | Cc1onc(NC(=O)c2ccc([N+](=O)[O-])o2)c1Br | -1.42% (inactive)
20 | CC(C)OC(=O)CN1C(=O)C(=O)c2ccccc21 | 9.06% (inactive)
21 | COc1ccc(CNS(=O)(=O)c2cc(-c3cc(C)no3)ccc2C(C)C)cc1 | 51.7% (active)

Row | SMILES | inhibition
22 | CCOc1cc(C(=O)N2CCc3cc(OC)c(OC)cc3C2)ccc1OC(F)F | 60.2% (active)
23 | COc1ccccc1C1C2=C(COC2=O)Nc2cc3c(cc21)OCO3 (configuration not stated) | 62.6% (active)
24 | Cc1cccc(-n2ncc(Cl)c(Cl)c2=O)c1 | 27.2% (active)
25 | COc1ccc(Nc2cc(C)nc(-n3nc(C)cc3C)n2)cc1 | 54.9% (active)
26 | CCn1c(C)nc2c1C(=O)c1ccccc1C2=O | 10.1% (inactive)
27 | Cc1ccc(CS(=O)(=O)c2ncc(Cl)c(C(=O)Nc3nnc(C)s3)n2)cc1 | 23.3% (active)
28 | CNC[C@H](CC1CCCCC1)NC[C@H](NCCC1CCCC1)[C@H](C)O | 56.1% (active)
29 | CCOc1ccccc1N1CCN(C(=O)c2ccc3[nH]c(C)c(C)c3c2)CC1 | 29% (active)
30 | COc1cccc(C(=O)Nc2ccc(N3CCCC3)cc2)c1 | 43.2% (active)
31 | CC(C)c1cc(C(=O)N/N=C/C(Br)=C/c2ccccc2)n[nH]1 | 42.1% (active)
32 | O=S(=O)(c1ccc(Br)cc1)N1CCC(c2nc3ccccc3[nH]2)CC1 | 27.5% (active)
33 | COc1ccccc1N(CC(=O)N/N=C(\C)c1ccccc1O)S(=O)(=O)c1ccc(C)cc1 | 10.4% (inactive)
34 | Cc1cc(C)n2nc(CNS(=O)(=O)c3c(F)c(F)c(F)c(F)c3F)nc2n1 | 13% (inactive)
35 | COc1ccc(Nc2cc(=O)oc3ccccc23)cc1 | 49.1% (active)
36 | COc1ccc(C2=NOC(C(=O)NCc3ccco3)C2)cc1OC (configuration not stated) | 39.3% (active)
37 | CCOc1cc(/C=C/c2nc3ccccc3c(=O)[nH]2)cc(Br)c1OC | 50.8% (active)
38 | Cc1nn2c(NCCN(C)C)c3c(nc2c1-c1ccccc1)CCC3 | -0.91% (inactive)
39 | CCN(CC)c1ccc(NC(=O)c2ccc(Cl)nc2)cc1 | 38% (active)
40 | Oc1cccc(/C=N/Nc2ccc(Cl)nn2)c1O | 2.22% (inactive)
41 | O=C(CN1C(=O)C2C3C=CC(C3)C2C1=O)Nc1nc(-c2ccccn2)cs1 (configuration not stated) | 19.4% (inactive)
42 | O=[N+]([O-])c1ccccc1S(=O)(=O)Nc1cccc2cccnc12 | 48.3% (active)

Row | SMILES | inhibition
43 | O=C(NCCOc1cccnc1)c1ccc(OC2CCN(Cc3ccccn3)CC2)cc1 | 99.6% (active)
44 | CCCOC(=O)c1[nH]c2c(c1C)C(=O)CC(c1cccs1)C2 (configuration not stated) | 57.1% (active)
45 | CCOC(=O)/C=C/C(=O)OCC(=O)NC(c1ccccc1)c1ccccc1 | 43.9% (active)
46 | CCCCNc1nc2c(c(=O)n(C)c(=O)n2C)n1Cc1cccc(OC)c1 | 19.3% (inactive)
47 | O=C(NC(Nc1nc2ccc([N+](=O)[O-])cc2s1)(C(F)(F)F)C(F)(F)F)c1ccccc1 | 97.9% (active)
48 | CCCC1=Nc2cc(C(=O)NCc3ccco3)ccc2Sc2ccccc21 | 58.2% (active)
49 | Cc1ccc(-c2csc(NC3OC(=O)c4ccccc43)n2)cc1 (configuration not stated) | 28.3% (active)
50 | CC(C)(C)Nc1nc(-c2ccccn2)nc2ccccc12 | -6.6% (inactive)
51 | C/C(=N\NC(=O)c1ccccc1F)c1ccccn1 | 67.3% (active)
52 | Cc1cc(C(=O)OCC(=O)NCc2ccco2)c(C)n1-c1ccccc1 | 55.2% (active)
53 | CCOC(=O)c1c(C)[nH]c2c1-c1ccccc1C(=O)C2=O | 100% (active)
54 | Cn1nccc1C(=O)NC1CCCc2c1cnn2-c1ccccc1F (configuration not stated) | 7.23% (inactive)
55 | CC[n+]1cc(C)ccc1/C=C/c1ccc(N(C)C)cc1 | 19.6% (inactive)
56 | Cc1cccc(NC(=O)c2nc(S(=O)(=O)Cc3ccccc3)ncc2Cl)c1 | 12.9% (inactive)
57 | Cc1cccc(NS(=O)(=O)c2ccc(-c3cnc(C4CC4)o3)cc2)c1 | 53% (active)
58 | COc1cccc2sc(N(CCCN(C)C)C(=O)CCS(=O)(=O)c3ccccc3)nc12 | 7.79% (inactive)
59 | CCOc1ncccc1C(=O)NCCc1ccc(OC)cc1 | 12.2% (inactive)
60 | COc1ccc(Nc2oc(-c3ccccc3Cl)nc2C#N)cc1 | 58.2% (active)
61 | CC(=O)c1ccc(Oc2cc(C)nc(-n3nc(C)cc3C)n2)cc1 | 49.9% (active)
62 | O=C(Nn1cc(C(=O)N2CCN(c3ccccc3F)CC2)c2ccccc2c1=O)c1cnccn1 | -3.18% (inactive)
